Assay results reported in PubChem BioAssay AID1159580 (chemical genetic matrix, 2015).
“And” between values parts separate entries of the source, which are not always exact repeats. Equal entries are not always repeated. Out of some 5,500 compounds screened, about 2,000 (36%) were called active. Another 18% or so got no clear call; they are omitted. No stated cut-off is given here; in the data, active means normalized growth mostly below about 0.91 (no sharp cut-off); inconclusive means no clear call, values can overlap the other calls; inactive means mostly above about 0.92. This is one part of the list.

Experiment: chemical genetic growth profiling, strain panel (AID 1159580);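 further: tested at 20 µM; growth read once vehicle control cultures reached saturation at 30 °C; 1 = growth at the plate median or of vehicle wells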
Conditions: S. cerevisiae deletion strains, growth OD

Measured: normalized growth

Nc1ccc(C(=O)O)c(O)c1
inactive: locus YAL021C, strain ccr4, stronger effect = lower value 0.972 | locus YAL026C, strain drs2, stronger effect = lower value 1 | locus YAL030W, strain snc1, stronger effect = lower value 1 | locus YBL061C, strain skt5, stronger effect = lower value 0.989 | locus YBR009C, strain hhf1, stronger effect = lower value 1.02 | locus YBR021W, strain FUR4, stronger effect = lower value 1.01 | locus YBR023C, strain chs3, stronger effect = lower value 0.984 | locus YBR171W, strain sec66, stronger effect = lower value 0.98 | locus YBR229C, strain ROT2, stronger effect = lower value 1 | locus YBR231C, strain swc5, stronger effect = lower value 1 | locus YBR279W, strain paf1, stronger effect = lower value 0.996 | locus YCL011C, strain gbp2, stronger effect = lower value 0.991 | locus YCL016C, strain dcc1, stronger effect = lower value 0.965 | locus YCL029C, strain bik1, stronger effect = lower value 0.997 | locus YCL061C, strain MRC1, stronger effect = lower value 0.979 | locus YCL069W, strain vba3, stronger effect = lower value 0.99 | locus YCR088W, strain abp1, stronger effect = lower value 0.997 | locus YDL005C, strain med2, stronger effect = lower value 0.989 | locus YDL035C, strain GPR1, stronger effect = lower value 1.02 | locus YDL040C, strain nat1, stronger effect = lower value 0.99 | locus YDL074C, strain BRE1, stronger effect = lower value 1.01 | locus YDL101C, strain DUN1, stronger effect = lower value 1.01 | locus YDL134C, strain PPH21, stronger effect = lower value 1 | locus YDL185W, strain tfp1, stronger effect = lower value 1 | locus YDL192W, strain arf1, stronger effect = lower value 0.994 | locus YDR001C, strain nth1, stronger effect = lower value 0.989 | locus YDR069C, strain doa4, stronger effect = lower value 1 | locus YDR101C, strain arx1, stronger effect = lower value 1.01 | locus YDR137W, strain rgp1, stronger effect = lower value 0.959 | locus YDR150W, strain NUM1, stronger effect = lower value 1.01 | locus YDR159W, strain sac3, stronger effect = lower value 1.02 | locus YDR162C, strain NBP2, stronger effect = lower value 1.01 | locus YDR195W, strain ref2 0.996 | locus YDR297W, strain sur2, stronger effect = lower value 1.01 | locus YDR318W, strain mcm21, stronger effect = lower value 1.01 | locus YDR334W, strain swr1, stronger effect = lower value 0.98 | locus YDR335W, strain msn5, stronger effect = lower value 0.993 | locus YDR388W, stronger effect = lower value 1 | locus YDR392W, strain spt3, stronger effect = lower value 0.931 | locus YDR502C, strain sam2, stronger effect = lower value 0.998 | locus YEL003W, strain gim4, stronger effect = lower value 1.02 | locus YEL037C, strain rad23, stronger effect = lower value 1 | locus YEL061C, strain CIN8 (second series), stronger effect = lower value 0.994 | locus YEL061C, strain CIN8, stronger effect = lower value 1.01 | locus YER015W, strain faa2, stronger effect = lower value 0.999 | locus YER016W, strain bim1, stronger effect = lower value 1 | locus YER110C, stronger effect = lower value 1 | locus YER111C, strain swi4, stronger effect = lower value 0.984 | locus YER155C, strain BEM2 (second series), stronger effect = lower value 1 | locus YER155C, strain BEM2, stronger effect = lower value 1 | locus YER167W, strain BCK2, stronger effect = lower value 1.01 | locus YFR010W, strain ubp6, stronger effect = lower value 1 | locus YGL078C, strain dbp3, stronger effect = lower value 0.995 | locus YGL086W, strain mad1, stronger effect = lower value 0.997 | locus YGL167C, strain pmr1, stronger effect = lower value 0.992 | locus YGL173C, strain kem1, stronger effect = lower value 0.99 | locus YGL227W, strain vid30, stronger effect = lower value 0.991 | locus YGL240W, strain doc1, stronger effect = lower value 0.997 | locus YGL248W, strain PDE1, stronger effect = lower value 0.999 | locus YGL253W, strain hxk2, stronger effect = lower value 0.978 | locus YGR135W, strain pre9, stronger effect = lower value 0.993 | locus YGR252W, strain gcn5, stronger effect = lower value 0.959 | locus YHR013C, strain ard1, stronger effect = lower value 0.961 | locus YHR027C, strain rpn1, stronger effect = lower value 0.997 | locus YHR030C, strain SLT2, stronger effect = lower value 0.974 and 1.01 and 1.07 | locus YHR079C, strain IRE1 (second series), stronger effect = lower value 1 | locus YHR079C, strain IRE1, stronger effect = lower value 1.02 and 1.04 | locus YHR094C, strain hxt1, stronger effect = lower value 0.997 | locus YHR129C, strain ARP1, stronger effect = lower value 1.01 | locus YHR142W, strain chs7, stronger effect = lower value 0.964 | locus YHR200W, strain rpn10, stronger effect = lower value 0.999 | locus YIL066C, strain RNR3, stronger effect = lower value 1.03 | locus YIL073C, strain SPO22, stronger effect = lower value 1.04 | locus YIL125W, strain kgd1, stronger effect = lower value 1 | locus YIR030C, strain dcg1, stronger effect = lower value 1 | locus YJL092W, strain hpr5, stronger effect = lower value 0.984 | locus YJL095W, strain BCK1 (second series), stronger effect = lower value 0.997 | locus YJL095W, strain BCK1, stronger effect = lower value 0.994 and 1.01 and 1.04 | locus YJL115W, strain asf1, stronger effect = lower value 0.99 | locus YJL129C, strain trk1, stronger effect = lower value 0.968 | locus YJL134W, strain LCB3, stronger effect = lower value 1.01 | locus YJL154C, strain vps35, stronger effect = lower value 0.99 | locus YJL164C, strain tpk1, stronger effect = lower value 1.01 | locus YJL166W, strain qcr8, stronger effect = lower value 0.962 | locus YJL168C, strain set2, stronger effect = lower value 1 | locus YJL187C, strain SWE1 (second series), stronger effect = lower value 1.01 | locus YJL187C, strain SWE1, stronger effect = lower value 0.999 | locus YJR043C, strain POL32, stronger effect = lower value 1.01 | locus YJR066W, strain TOR1, stronger effect = lower value 0.963 and 0.985
